Only some compounds are listed: those with a hit (about 4.1% of all), similar ones and a draw of the others.
DAX1 inh-1: blocks DAX1 repression of SF-1 activated StAR promoter. HEK293T StAR-luciferase reporter, SF-1/DAX-1 repression relief. inhibition, % at 6.8 µM. hit rate 1.1% among 370,000;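 active = inhibition above the mean over all tested compounds plus 3 SD, cut at about 3.6% in these data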;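 note: 0% = DAX-1 cells with DMSO and 100% = cells lacking DAX-1 with DMSO; higher inhibition means more luminescence from relief of DAX-1 repression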
hcDAF12 agonist: activates DAF-12 receptor from parasite H. contortus; HEK293 hcDAF-12 lit1-tk-luc reporter, luminescence; 0% DMSO, 100% Δ7-dafachronic acid; activation, % at 6.8 µM; hit rate 1.4% among 370,000; AID 652067;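 active = activation above the mean of all tested compounds plus 3 SD, cut at about 5.5% in these data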;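 note: 100% = response to 3 µM Δ7-dafachronic acid high control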
ssDAF-12 act: activators of S. stercoralis DAF-12 nuclear receptor | HEK293 ssDAF-12/GRIP1 lit1-tk-luc reporter, luminescence; % of 3 µM dafachronic acid response | activation, % at 6.8 µM | hit rate 1% among 370,000;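 active = activation above the mean over all tested compounds plus 3 SD, cut at about 0.9% in these data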;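 note: 0% = DMSO-only wells and 100% = 3 µM delta7-dafachronic acid wells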
hgDAF12 agonist: agonists of H. glycines DAF-12 nuclear receptor. HEK293 GAL4-hgDAF12 UAS-luciferase reporter, agonist luminescence; normalized to butyrate control. activation, % at 6.8 µM. hit rate 1.8% among 370,000. AID 687014;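 active = activation above a cutoff set at the mean of all screened compounds plus 3 SD, cut at about 10% in these data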;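 note: 0% = DMSO wells and 100% = sodium butyrate wells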
DAX1 inh-2: inhibitors of human orphan nuclear receptor DAX1 (NR0B1); HEK293 Gal4-DAX1 luciferase reporter, luminescence; P51843; AID 504766; inhibition, % at 6.75 µM; hit rate 0.99% among 340,000;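 active = inhibition above the mean over all tested compounds plus 3 SD, cut at about 4.2% in these data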;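 note: 0% = DAX1-transfected cells with DMSO and 100% = empty-vector control cells with DMSO; inhibition shows as a rise in luminescence from relieved DAX1 repression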
Target sequence (P51843 207-470 limits assumed): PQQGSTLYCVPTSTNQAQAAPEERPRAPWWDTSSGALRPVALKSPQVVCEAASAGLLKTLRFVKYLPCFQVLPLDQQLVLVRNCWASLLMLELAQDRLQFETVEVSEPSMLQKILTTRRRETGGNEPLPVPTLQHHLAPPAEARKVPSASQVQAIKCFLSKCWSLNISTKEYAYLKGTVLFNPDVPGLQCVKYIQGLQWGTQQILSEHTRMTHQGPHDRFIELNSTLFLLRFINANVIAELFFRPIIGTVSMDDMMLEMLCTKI
DAX1 inh confirm: confirmation of human DAX1 (NR0B1) inhibitors. hit rate 87% among 2,400. shares compounds with DAX1 inh-1. HEK293T StAR-promoter luciferase reporter, SF-1/DAX-1 repression. inhibition, % at 6.8 µM. AID 652134;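 active = inhibition above the average of every tested compound plus 3 SD, cut at about 3.8% in these data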;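 note: 0% = DAX-1 cells with DMSO and 100% = no DAX-1 control cells with DMSO; active compounds raise luminescence by relieving repression of the StAR reporter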
SF1 AF2mut Luc: nonselective inhibitor or artifact in SF-1 mutant DAX1 counter-screen | shares compounds with DAX1 inh-1 | HEK293 StAR-luciferase, SF-1 AF2 mutant, luminescence | inhibition, % at 6.8 µM | hit rate 78% among 2,400 | AID 652136;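 active = inhibition above the mean of all tested compounds plus 3 SD, cut at about 3% in these data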;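 note: 0% = DAX-1 transfected cells with DMSO and 100% = cells without DAX-1 with DMSO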
LXR ag: activates human LXR-beta, counter-screen for hcDAF-12 agonists. shares compounds with hcDAF12 agonist. HEK293 Gal4-LXR tk-luc reporter, luminescence, 24 h; normalized: DMSO 0%, positive control 100%. activation, % at 6.8 µM. 3,400 tested, under 10 active. AID 743027;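 active = mean percent activation of the reporter above a cutoff set as the average over tested compounds plus their standard deviation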
Target sequence (P55055 whole entry, looked up, the tested form may be a part): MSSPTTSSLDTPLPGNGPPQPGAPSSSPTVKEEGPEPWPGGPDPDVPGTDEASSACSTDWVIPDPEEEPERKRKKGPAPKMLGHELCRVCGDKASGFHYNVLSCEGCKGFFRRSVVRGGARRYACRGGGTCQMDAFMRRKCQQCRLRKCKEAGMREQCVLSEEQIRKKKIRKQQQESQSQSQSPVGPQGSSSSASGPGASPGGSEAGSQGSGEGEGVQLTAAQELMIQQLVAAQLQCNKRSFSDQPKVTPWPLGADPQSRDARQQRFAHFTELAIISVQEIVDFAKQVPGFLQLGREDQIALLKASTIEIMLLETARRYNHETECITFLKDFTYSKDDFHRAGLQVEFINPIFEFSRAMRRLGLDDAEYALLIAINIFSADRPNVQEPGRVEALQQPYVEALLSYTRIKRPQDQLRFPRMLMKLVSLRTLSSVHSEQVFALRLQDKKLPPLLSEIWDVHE
hcDAF12 ag: confirmation of H. contortus DAF-12 agonists. shares compounds with hcDAF12 agonist. HEK293 hcDAF-12 lit1-tk-luc reporter, luminescence; % of Δ7-dafachronic acid response. activation, % at 6.8 µM. hit rate 61% among 3,400;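 active = mean activation across triplicate tests above the threshold derived from the earlier primary screen, cut at about 5.5% in these data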;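 note: 0% = DMSO only wells and 100% = 3 µM Δ7-dafachronic acid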
Active calls of the source: *.

Screening O=C(COC(=O)/C=C/c1cccc(Cl)c1)Nc1ccc(N2CCOCC2)cc1 returned DAX1 inh-1 -0.8, hcDAF12 agonist -0.3, ssDAF-12 act -0.9, hgDAF12 agonist 0.1 and DAX1 inh-2 1.0.
Brc1ccc(-c2nn3c(-c4ccccc4)nnc3s2)o1 was read as DAX1 inh-1 -1.6, hcDAF12 agonist -2.4, ssDAF-12 act -1.1 and hgDAF12 agonist 3.0.
`Cn1ccc(C(=O)Nc2sc3c(c2C(N)=O)CCCCC3)n1` gave DAX1 inh-1 10.4*, hcDAF12 agonist 7.8*, ssDAF-12 act -0.6, hgDAF12 agonist 11.6*, DAX1 inh-2 2.0, DAX1 inh confirm 4.9*, SF1 AF2mut Luc 2.7, LXR ag 1.2 and hcDAF12 ag 6.9*.
Screening O=C(CSc1ncccn1)N1CCC(Cc2ccccc2)CC1 returned DAX1 inh-1 -0.8, hcDAF12 agonist 1.6, ssDAF-12 act -1.4, hgDAF12 agonist -2.0 and DAX1 inh-2 -0.1.
Screening COCCNc1ncnc2c1cnn2-c1ccc(Cl)cc1 returned DAX1 inh-1 4.9*, hcDAF12 agonist 6.9*, ssDAF-12 act -0.1, hgDAF12 agonist 11.6*, DAX1 inh-2 1.9, DAX1 inh confirm 11.0*, SF1 AF2mut Luc 6.4*, LXR ag 1.6 and hcDAF12 ag 4.9.
For COc1ccc(-c2cn3c4c(sc3n2)CCCC4)cc1 the results were DAX1 inh-1 5.1*, hcDAF12 agonist 17.4*, ssDAF-12 act 1.3*, hgDAF12 agonist 13.1*, DAX1 inh-2 -1.4, DAX1 inh confirm 11.7*, SF1 AF2mut Luc 7.9*, LXR ag 1.8 and hcDAF12 ag 20.4*.
CCOc1ccc(/C=C2/Sc3ccc(C(=O)NCC4CCCO4)cc3N(C)C2=O)cc1OC (stereo unspecified) was read as DAX1 inh-1 -2.2, hcDAF12 agonist -4.0, ssDAF-12 act -1.8, hgDAF12 agonist -4.7 and DAX1 inh-2 -0.4.
For COc1ccccc1/C=N\NC(=O)c1cccc(S(=O)(=O)N(C)C)c1 the results were DAX1 inh-1 0.3, hcDAF12 agonist -0.9, ssDAF-12 act -1.6 and hgDAF12 agonist 0.5.
Screening Clc1ccc(C=Cc2ccccn2)c(Cl)c1 returned DAX1 inh-1 7.9*, hcDAF12 agonist 8.2*, ssDAF-12 act 1.2*, hgDAF12 agonist 12.9*, DAX1 inh-2 2.3, DAX1 inh confirm 11.6*, SF1 AF2mut Luc 6.8*, LXR ag 1.2 and hcDAF12 ag 14.8*.
Screening Cc1cc(Nc2ccc(F)c(Cl)c2)n2nc(C)nc2n1 returned DAX1 inh-1 -0.9, hcDAF12 agonist -1.0, ssDAF-12 act -1.3, hgDAF12 agonist -3.0 and DAX1 inh-2 0.0.
Screening CNc1nc(-c2ccc3c(c2)CCN3C(=O)c2ccc(F)cc2)cs1 returned DAX1 inh-1 -0.9, hcDAF12 agonist -1.4, ssDAF-12 act -1.7, hgDAF12 agonist 1.0 and DAX1 inh-2 0.4.
`Clc1ccc(-c2cn3c(n2)-c2ccccc2C3)cc1Cl` gave DAX1 inh-1 5.9*, hcDAF12 agonist 16.5*, ssDAF-12 act 2.0*, hgDAF12 agonist 19.5*, DAX1 inh-2 2.2, DAX1 inh confirm 9.2*, SF1 AF2mut Luc 6.4*, LXR ag 1.8 and hcDAF12 ag 14.8*.
For Cc1cccc(CCNC(=O)c2cccc(N3CCCC3=O)c2)c1 the results were DAX1 inh-1 7.3*, hcDAF12 agonist 7.4*, ssDAF-12 act -0.1, hgDAF12 agonist 11.3*, DAX1 inh-2 0.6, DAX1 inh confirm 9.5*, SF1 AF2mut Luc 4.0*, LXR ag 0.9 and hcDAF12 ag 7.2*.
Screening COc1ccc(CN(C)C(C#Cc2ccccc2)Cc2ccccc2)c(OC)c1 (stereo unspecified) returned DAX1 inh-1 -0.2, hcDAF12 agonist -2.1, ssDAF-12 act -1.5 and hgDAF12 agonist -0.8.
COc1ccc(-c2cc3ccccc3c(=O)o2)cc1 was read as DAX1 inh-1 7.7*, hcDAF12 agonist 12.2*, ssDAF-12 act 2.2*, hgDAF12 agonist 25.3*, DAX1 inh confirm 13.3*, SF1 AF2mut Luc 6.6*, LXR ag 2.2 and hcDAF12 ag 11.0*.
Screening CCN(C(=O)Cn1ccc(C(F)(F)F)n1)c1c(N)n(Cc2ccccc2)c(=O)[nH]c1=O returned DAX1 inh-1 -0.9, hcDAF12 agonist -0.2, ssDAF-12 act -1.1, hgDAF12 agonist -2.7 and DAX1 inh-2 0.6.
For CC(C)(C)NC(=O)C(c1cc2ccccc2o1)n1c(-c2ccc(-c3ccccc3)cc2)nc2ccccc21 (stereo unspecified) the results were DAX1 inh-1 10.5*, hcDAF12 agonist 20.5*, ssDAF-12 act 4.8*, hgDAF12 agonist 24.7*, DAX1 inh confirm 13.0*, SF1 AF2mut Luc 9.6*, LXR ag 2.2 and hcDAF12 ag 25.3*.
For O=C(NNC(=O)c1ccc(S(=O)(=O)N2CCOCC2)cc1)c1ccccc1 the results were DAX1 inh-1 0.1, hcDAF12 agonist -2.4, ssDAF-12 act -0.8, hgDAF12 agonist 2.3 and DAX1 inh-2 -0.2.
CCN(CC)c1ccc(C=C2C(=O)OC(c3ccccc3)OC2=O)cc1 (stereo unspecified) was read as DAX1 inh-1 -0.8, hcDAF12 agonist -2.4, ssDAF-12 act -0.9, hgDAF12 agonist -0.9 and DAX1 inh-2 1.9.
Screening CC1CN(Cc2ccco2)C(=S)NC1=O (stereo unspecified) returned DAX1 inh-1 -0.8, hcDAF12 agonist -0.8, ssDAF-12 act -1.2, hgDAF12 agonist -0.6 and DAX1 inh-2 -0.3.
Cc1ccc2oc(C(=O)NCCC3CCCCO3)c(C)c2c1 (stereo unspecified) was read as DAX1 inh-1 10.2*, hcDAF12 agonist 8.5*, ssDAF-12 act -0.3, hgDAF12 agonist 12.8*, DAX1 inh-2 0.7, DAX1 inh confirm 7.5*, SF1 AF2mut Luc 4.2*, LXR ag 1.6 and hcDAF12 ag 14.2*.
CCCCOCCCNC(=O)C[C@H]1C[C@@]2(C(=O)OC)C(=C[C@H](C(C)C)O[C@@H]2C2CC2)N(CCC2=CCCCC2)C1=O was read as DAX1 inh-1 0.4, hcDAF12 agonist -2.6, ssDAF-12 act -0.8 and hgDAF12 agonist 2.0.
CCc1ccc(-c2cc(C(=O)Nn3cnnc3)c3ccccc3n2)cc1 was read as DAX1 inh-1 6.0*, hcDAF12 agonist 11.0*, ssDAF-12 act 0.8, hgDAF12 agonist 6.4, DAX1 inh-2 -4.5, DAX1 inh confirm 10.8*, SF1 AF2mut Luc 4.2*, LXR ag 0.7 and hcDAF12 ag 11.3*.

Screens deposited in PubChem by The Scripps Research Institute Molecular Screening Center.
